DRD3 antagonist: qHTS of D3 Dopamine Receptor Antagonist: qHTS; D(3) dopamine receptor (Homo sapiens), P35462; D3R cells, DiscoveRx beta-arrestin luminescence, antagonist mode; active compounds read low; max response, negative = inhibition, %; 360,000 tested, 2.5% active; AID 652054, 2013; in the data active = max response below about -50%; inconclusive = no clear call, values can overlap the other calls
Target sequence (P35462 whole entry, looked up): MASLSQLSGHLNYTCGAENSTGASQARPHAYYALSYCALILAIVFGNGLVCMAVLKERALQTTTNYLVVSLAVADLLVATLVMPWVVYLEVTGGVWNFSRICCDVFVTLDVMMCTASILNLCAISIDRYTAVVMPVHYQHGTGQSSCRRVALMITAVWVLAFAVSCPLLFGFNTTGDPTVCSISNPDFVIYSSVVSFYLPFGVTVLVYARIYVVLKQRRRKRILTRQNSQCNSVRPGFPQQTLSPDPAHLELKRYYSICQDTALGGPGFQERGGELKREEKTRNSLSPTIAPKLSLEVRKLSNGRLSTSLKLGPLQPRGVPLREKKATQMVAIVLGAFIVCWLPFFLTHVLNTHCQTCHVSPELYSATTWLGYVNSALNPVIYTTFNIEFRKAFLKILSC
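Cells plated overnight at 1500 cells/well, then exposed to library compounds with dopamine controls for 90 minutes at 37 degrees C. DiscoveRx reagent added for 30–60 minutes at room temperature; luminescence read, quantitative HTS format.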
D1 potentiator: Potentiators of Human D1 Dopamine Receptor: qHTS; HEK293 TREx D1 cells, calcium flux, dopamine EC20 potentiation; potentiation, % at 10 µM; 360,000 tested, 0.036% active; AID 504651, 2011; in the data active = potentiation above about 30%
D1 antag: Antagonist of Human D 1 Dopamine Receptor: qHTS; D(1A) dopamine receptor (Homo sapiens), P21728; HEK293 TREx D1 cells, calcium flux, dopamine EC80; active compounds read low; activity change, negative = inhibition, % at 10 µM; 360,000 tested, 3.2% active; AID 504652, 2011; in the data active = activity change below about -30%
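After overnight tetracycline induction at 30 C, force-coupled D1 HEK293 cells took up a no-wash calcium dye at room temperature. Compounds were added and monitored 180 s, and the response to EC80 dopamine was then recorded.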
D1 ag: Allosteric Agonists of the Human D1 Dopamine Receptor: qHTS; D(1A) dopamine receptor (Homo sapiens), P21728; HEK293 T-REx D1 cells, calcium flux, agonist mode; activation, % at 2 µM; 360,000 tested, 1% active; AID 504660, 2011; in the data active = activation above about 30%
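Inducible HEK293 T-REx D1 cells, force-coupled to calcium signalling, were plated at 4000 cells/well with tetracycline and held overnight at 30 C. After no-wash calcium dye loading, compound-evoked calcium rise over 180 s flagged agonists.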
D3 ag: qHTS of D3 Dopamine Receptor Agonist: qHTS; D(3) dopamine receptor (Homo sapiens), P35462; D3R DiscoveRx beta-arrestin cells, luminescence, 90 min; max activation, %; 410,000 tested, 0.58% active; AID 652048, 2013; in the data active = max activation above about 30%
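Agonist-mode cell screen: cells plated at 1500/well and incubated overnight at 37 °C, then exposed to library compounds for 90 min at 37 °C. Detection reagent was added for 30–60 min at room temperature, and luminescence was read.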
A number is an active result; - = inactive; ? = inconclusive; . = not tested or not shown; ! = repeats disagree. The list is not random: actives were taken first. Their share in the collection is about 6%.

SMILES	DRD3 antagonist	D1 potentiator	D1 antag	D1 ag	D3 ag
Cn1c2cc([N+](=O)[O-])sc2c2cnn(Cc3ccccc3F)c(=O)c21	.	-	-	-	.
CC(=O)c1c(C)[nH]c(C(=O)N2c3ccccc3CC2C)c1C (stereo not drawn)	-	-	-41.2	-	-
O=C(Nc1ccc2c(c1)OCO2)C1Cc2c(-c3ccc4c(c3)OCO4)ccnc2O1 (stereo not drawn)	-	.	.	.	-
COc1ccc(C(=O)Nc2cc(C)nn2-c2ccc(F)cc2)cc1	-	-	-	-	-
Cc1cccc(N2C(N)=C(C#N)C(C#N)(C#N)C2c2ccccc2)c1 (stereo not drawn)	-	-	-	-	-
CC(C)(C)[C@H]1COC(=O)[C@H](NC(=O)OCC2c3ccccc3-c3ccccc32)C/C=C\C[C@@H](CC(=O)N(CCO)Cc2ccccc2)C(=O)N1	-	.	.	.	-
CSc1ccccc1NC(=O)Nc1cccc(Cl)c1	?	-	-40	-	-
Cc1noc(C)c1CSCC(=O)N(C)CC(=O)Nc1ccccc1Br	-	-	-47.1	-	-
CSc1ccccc1NC(=O)CN(c1ccccc1Br)S(C)(=O)=O	-	-	-	-	-
COC(=O)c1cc(OC)c(OC)cc1NC(=S)Nc1cccc(Cl)c1	-66	-	-	-	-
O=C(c1ccccc1)N1CCCC(c2nc3c(nnn3Cc3ccccc3)c(=O)[nH]2)C1 (stereo not drawn)	?	-	-	-	-
Cc1cccc(C)c1OCC(O)CNC(C)C (stereo not drawn)	-	-	-	-	-
C[C@H]1NCc2cc(-c3ccc4c(=O)c(C(=O)O)cn(C5CC5)c4c3OC(F)F)ccc21	.	.	.	.	-
Nc1nonc1C(=O)NCCNCc1c(OCc2ccccc2F)ccc2ccccc12	-55	-	-45	-	-
COc1cc(N)c(Cl)cc1C(=O)NC1CCN(Cc2ccccc2)CC1	-108.3	.	.	.	-
O=C(CCN1C(=O)S/C(=C\C=C\c2ccccc2)C1=O)Nc1ccc(O)cc1	-	-	-38	-	-
CC1(C)Oc2ccc(C(=O)NN)cc2NC1=O	-	-	-38.0	-	-
CCCCCN(C(=O)CCC(=O)OCC(=O)N(CC#N)c1ccccc1)c1c(N)n(CCCC)c(=O)[nH]c1=O	-54	-	-	-	-
COc1ccc(S(=O)(=O)Cc2ccc(C(=O)NCc3ccc(C)cc3)o2)cc1	-	-	-	-	-
O=C1CCN(Cc2ccccc2)CCN1[C@H](CO)c1ccccc1	-50.7	-	-	-	-
CC(=O)c1c(C)[nH]c(C(=O)CN2C(=O)NC(C)(c3ccc4c(c3)OCO4)C2=O)c1C (stereo not drawn)	-	-	-	-	-
CC1=C(C#N)C(c2ccc3ncccc3c2)C(C#N)=C(C)N1	-61	-	-	-	-
Cc1cccc(-c2nc3c4ccccc4nc(N4CCN(c5ccc(F)cc5)CC4)n3n2)c1	.	-	-	-	-
COc1cc(Cl)ccc1OCc1cc(C(=O)N(C)CC2CCCCO2)no1 (stereo not drawn)	-	-	-	-	-
Cc1cc(-n2c(C)nc3ccccc3c2=O)ccc1NC(=O)C(F)(F)F	.	-	.	-	-
SMILES	DRD3 antagonist	D1 potentiator	D1 antag	D1 ag	D3 ag
C=CCn1c(O)c(C2=c3ccccc3=NC2=O)c2ccccc21	-65	-	-	-	-
Cc1nn(-c2cc(N3CCCC3)ccc2[N+](=O)[O-])c(=O)c2ccccc12	-59.1	-	-	-	-
O=C(CN1CCN(C2CCCCC2)CC1)Nc1ccc(Br)cc1	-52.9	-	-	-	-
Cc1ccc(C(=O)Cc2nc3ccccc3[nH]2)cc1	-50.5	-	-	-	-
CC(C)(C)C(=O)Nc1ccc(Sc2ccc([N+](=O)[O-])cc2)cc1	-	-	-34	-	-
CCCNc1ccc(S(=O)(=O)N(CC)CC)cn1	-	-	-	-	-
COc1ccccc1N1CCN(CC(O)COCc2cccs2)CC1 (stereo not drawn)	-62	-	-37	-	-
CCOc1ccc(CCNC(=O)COC(=O)c2nccnc2N)cc1OCC	-	-	-	-	-
COc1ccc(N2C(=O)C3CC(C)=C(C)CC3C2=O)c(OC)c1 (stereo not drawn)	-	-	-	-	-
CN1CCc2nc(SCCOc3ccccc3)c(C#N)cc2C1	-58	-	-	-	-
CC(C)CCNc1nc2c(S(=O)(=O)c3ccc(Br)cc3)nnn2c2ccsc12	.	-	-	-	-
CCOC(=O)c1c(S(=O)(=O)N2CCC(C(=O)N3CCN(c4ccccc4F)CC3)CC2)c(C)n(C)c1C	.	-	-	-	-
COc1ccc(/C=C/C(=O)NC(=S)NNC(=O)c2cccnc2)cc1OC	-61	-	-	-	-
Cc1nc([N+](=O)[O-])cn1-c1ccc([N+](=O)[O-])cc1	.	.	.	.	-
Cc1cccc(N2CCN(C(=O)CSc3nc4ccccc4nc3N3CC(C)OC(C)C3)CC2)c1C (stereo not drawn)	-	-	-	-	76
COc1ccc2[nH]c3c(c2c1)CCN1C(=O)C(CC(=O)NCCC2=CCCCC2)C[C@H](C(=O)N2CCOCC2)[C@@]31CCC1CCCC1 (stereo partly drawn)	-52.2	.	.	.	-
Cc1ccc(C(=O)N2c3ccccc3N=C(c3ccccc3)C2C(=O)NC(C)C)cc1 (stereo not drawn)	-	.	.	.	-
CCC(=O)Nc1sc2c(c1C(N)=O)CCN(C(C)=O)C2	?	-	-	-	-
CCC(Sc1nnc(C)n2c1cc1occc12)C(=O)Nc1ccccc1OC (stereo not drawn)	.	-	-	-	-
O=C(CSc1ccc2nc(-c3ccccc3)cn2n1)Nc1ccccc1C(F)(F)F	.	-	-71	-	-
Cc1ccccc1N1CCN(C2CCCN(C(=O)CCC3(C)CC3)C2)CC1 (stereo not drawn)	-64	-	-	-	-
COCCNC(=O)c1cn(C)c2ccccc2c1=O	-	-	-	-	-
Cc1ccc(N(CC(=O)N2CCN(c3cc(C)ccc3C)CC2)S(=O)(=O)c2c(C)nn(C)c2C)cc1	.	-	-	-	-
COc1ccc(CCNc2ncnc3c2cnn3-c2ccc(F)cc2)cc1	.	-	-38.1	-	-
COc1ccc(NC(=O)C2CCCN(CCCc3ccccc3)C2)cc1OCC(C)C (stereo not drawn)	-	-	-	90	-
Cc1ccc2nc(/C(C#N)=C/c3ccc(-c4ccc(F)cc4F)o3)[nH]c2c1	.	-	-	219	-
CCOC(=O)Nc1ccc2c(c1)N(C(=O)N1CCN(C)CC1)c1ccccc1S2	-	-	-64	-	-
Cc1cc(C)n2nc(SCC(=O)Nc3ccc(O)cc3)nc2n1	-	-	-	-	-
c1ccc(Cc2c[nH]c3ccccc23)cc1	-	-	-	-	-
